Active and inactive are the calls of the source. Calls come from the whole dose curve; as a rule, active = well fitted curve in the direction sought with a large enough effect in the repeat runs; inconclusive = weak or mixed curves; inactive = flat fitted curve, though single readings scatter.
Experiment: qHTS assay to test for compound auto fluorescence at 590 nm (red) in HepG2 cell free culture (AID 720684)
Settings: cell-free medium autofluorescence, red 540/590 nm; series mostly up to 91.3 µM; fluorescence, % of Rose Bengal: at the top concentration
From the text: U.S. Tox21 Program National Center for Advancing Translational Sciences [NCATS] NIH Chemical Genomics Center [NCGC] U.S. Environmental Protection Agency [EPA] National Institutes of Environmental Health Sciences [NIEHS] National Toxicology Program [NTP] U.S. Food and Drug Administration [FDA] Tox21 Assay Overview: Compound auto fluorescence often interferes with screening of the compound library against various biological targets and signaling pathways. Some of these compounds may have fluorophoric properties. Such properties may interfere with the assay outputs resulting in false positives and/or negatives. To decrease such complications and ensure the compound activities are relevant in terms of biological response, the Tox21 10K compound library was screened for auto fluorescence. From the fluorophores used as reporter signals in our screening assays, the auto fluorescence equivalencies of compounds against three fluorophores have been evaluated: Triamterene, Fluorescein and Rose Bengal sodium for blue, green and red fluorescence, respectively. The fluorescence intensities were measured using Excitation/Emission wavelengths at 405/460nm, 485/535nm and 540/590nm for blue, green and red labels, respectively. This assay includes the red fluorescence data.
Tox21 Assay Protocol Summary: 5 uL of culture medium (MEM containing 10% FBS) per well was dispensed into black wall/clear bottom 1536-well plates using a Multidrop Combi Dispenser (ThermoFisher Scientific, Waltham, MA). After 23 nL compound or DMSO vehicle was transferred into assay plate by a pintool work station (Kalypsys, San Diego, CA), fluorescence intensities in the assay plates were measured by an Envision (PerkinElmer, Shelton, CT) plate reader using three labels for measuring blue, green and red fluorescence at […] 460, 535 and 590nm respectively.
% is set by controls: 0 for no effect and ±100 for the full control effect.

SMILES | fluorescence, % of Rose Bengal | outcome
COC(=O)C1=C(C)NC(C)=C(C(=O)OCC(C)=O)C1c1ccccc1[N+](=O)[O-] (stereo not given) | -0.159% [at 46 µM] (inactive) | –
Nc1nc(F)nc2c1ncn2[C@@H]1O[C@H](CO)[C@@H](O)[C@@H]1O | – | inactive
Nc1ccn(C2CO[C@H](CO)O2)c(=O)n1 (stereo not given in full) | 0.0166% [at 46 µM] (inactive) | –
COC(=O)CCCC(=O)O | 0.0628% (inactive) | –
CCC(C)OC(=O)N1CCCCC1CCO (stereo not given) | -0.11% (inactive) | –
CO[Si](CCCNCCC[Si](OC)(OC)OC)(OC)OC | -0.0111% (inactive) | –
CC(C)c1cccc(O)c1 | -0.0258% [at 95.7 µM] (inactive) | –
C[C@H](O)C(=O)Nc1c(I)c(C(=O)NC(CO)CO)c(I)c(C(=O)NC(CO)CO)c1I | 0.0851% [at 18.6 µM] (inactive) | –
Cc1cc(C)cc(OCC2CNC(=O)O2)c1 (stereo not given) | 0.55% [at 46 µM] (inactive) | –
CC(C)(O)C(=O)c1ccc(OCCO)cc1 | -0.0661% (inactive) | –
CCCCC=O | 0.0679% (inactive) | –
CCCCC1CCCCC(=O)O1 (stereo not given) | -0.0189% (inactive) | –
CC(C)c1cccc(C(C)C)c1N | -0.0997% (inactive) | –
CCC(C(=O)NC(N)=O)c1ccccc1 (stereo not given) | – | inactive
CC(C)[C@H](N)C(=O)OCCOCn1cnc2c(=O)[nH]c(N)nc21 | 0.695% [at 46 µM] (inactive) | –
NC(=O)c1ncn([C@@H]2O[C@H](CO)[C@@H](O)[C@H]2O)c1O | -0.29% [at 46 µM] (inactive) | –
CCCCCCCCCCC1CO1 (stereo not given) | -0.178% (inactive) | –
O=C(O)c1cccc(C(=O)O)n1 | -0.0035% (inactive) | –
Cc1nc(-c2ccc(OCC(C)C)c(C#N)c2)sc1C(=O)O | 0.162% [at 46 µM] (inactive) | –
C=C(C)C(=O)OCCCCCCCCCCCCCCCCCC | -0.0496% [at 18.6 µM] (inactive) | –

SMILES | fluorescence, % of Rose Bengal | outcome
CSc1nc(NC2CC2)nc(NC(C)(C)C)n1 | -0.0436% (inactive) | –
COc1cc(CCC(C)=O)ccc1O | -0.274% (inactive) | –
CCC(=O)c1cccc(Cl)c1 | 0.209% [at 95.7 µM] (inactive) | –
CSc1ccc(C=O)cc1 | -0.419% (inactive) | –
c1ccc(SCCSc2ccccc2)cc1 | -0.445% (inactive) | –
NCCN1CCNC1=O | -0.214% (inactive) | –
CC1(C)SC(C)(C)SC(C)(C)S1 | -0.126% (inactive) | –
Cc1ncc(CSSCc2cnc(C)c(O)c2CO)c(CO)c1O | 0.681% [at 46 µM] (inactive) | –
CCO[Si](C)(OCC)OCC | -0.006% (inactive) | –
CN(C)C(=O)Nc1ccccc1 | -0.188% (inactive) | –
O=S(=O)(c1cccc2cnccc12)N1CCCNCC1 | 0.0212% [at 46 µM] (inactive) | –
OC[C@H]1O[C@@H]2O[C@H]3[C@H](O)[C@@H](O)[C@@H](O[C@H]4[C@H](O)[C@@H](O)[C@@H](O[C@H]5[C@H](O)[C@@H](O)[C@@H](O[C@H]6[C@H](O)[C@@H](O)[C@@H](O[C@H]7[C@H](O)[C@@H](O)[C@@H](O[C@H]8[C@H](O)[C@@H](O)[C@@H](O[C@H]9[C@H](O)[C@@H](O)[C@@H](O[C@H]1[C@H](O)[C@H]2O)O[C@@H]9CO)O[C@@H]8CO)O[C@@H]7CO)O[C@@H]6CO)O[C@@H]5CO)O[C@@H]4CO)O[C@@H]3CO | -0.439% [at 46 µM] (inactive) | –
CCCC(=O)O[C@]1(C(=O)CCl)[C@@H](C)C[C@H]2[C@@H]3CCC4=CC(=O)C=C[C@]4(C)[C@@]3(F)C(=O)C[C@@]21C | 0.0175% [at 46 µM] (inactive) | –
O=Cc1ccccc1[N+](=O)[O-] | -0.0293% (inactive) | –
CCN1CCCC(OC(=O)C(c2ccccc2)c2ccccc2)C1 (stereo not given) | 0.44% [at 18.6 µM] (inactive) | –
C=CCSCC1Nc2cc(Cl)c(S(N)(=O)=O)cc2S(=O)(=O)N1 (stereo not given) | 0.0522% [at 46 µM] (inactive) | –
CCN(CC)C(=O)c1ccc(O)c(OC)c1 | – | inactive
CCCCCCCCN(C)CCCCCCCC | -0.161% [at 95.7 µM] (inactive) | –
Nc1ccc2cc(S(=O)(=O)O)ccc2c1 | 0.0324% (inactive) | –
CN(C)CCn1nnnc1SCC1=C(C(=O)O)N2C(=O)[C@@H](NC(=O)Cc3csc(N)n3)[C@H]2SC1 | 0.544% [at 18.6 µM] (inactive) | –

Reference: PubChem BioAssay (Tox21)
